CYP2C9 activ: increases human cytochrome P450 2C9 activity | recombinant CYP2C9, luciferin-H conversion, luminescence; stronger effect = higher value; factor 1 = untreated enzyme, 0 = blocked | P11712 | activation factor at 5 µM | AID 1024 | hit rate 1.4% among 96,000;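 active = activation factor of 2 or more for CYP2C9 at a 5 µM dose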
Target sequence (P11712 whole entry, looked up): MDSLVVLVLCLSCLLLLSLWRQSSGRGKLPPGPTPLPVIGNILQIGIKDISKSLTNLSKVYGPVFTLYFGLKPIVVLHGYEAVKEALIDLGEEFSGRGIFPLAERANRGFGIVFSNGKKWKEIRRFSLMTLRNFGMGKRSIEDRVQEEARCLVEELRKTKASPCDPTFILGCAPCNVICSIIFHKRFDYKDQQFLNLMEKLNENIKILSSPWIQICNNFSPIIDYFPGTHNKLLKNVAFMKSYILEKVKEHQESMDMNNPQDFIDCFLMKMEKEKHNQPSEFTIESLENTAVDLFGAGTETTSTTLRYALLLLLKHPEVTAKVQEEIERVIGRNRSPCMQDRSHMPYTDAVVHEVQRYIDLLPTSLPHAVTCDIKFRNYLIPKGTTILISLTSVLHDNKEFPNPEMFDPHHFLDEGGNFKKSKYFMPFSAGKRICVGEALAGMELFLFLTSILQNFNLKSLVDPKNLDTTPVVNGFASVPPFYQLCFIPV
CYP2C19 inh: human CYP2C19 inhibition. P33261. AID 778. inhibition, % at 5 µM. CYP2C19 Supersomes, luciferin-H EGE luminescence, 30 min. hit rate 21% among 96,000;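 active = CYP2C19 inhibition above a set limit at 5 µM in the primary screen, cut at about 50% in these data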
CYP2C19 activ: increases human CYP2C19 enzyme activity; recombinant CYP2C19, luciferin-H EGE luminescence; stronger effect = higher value; 0 = fully inhibited enzyme, 1 = untreated enzyme; activation factor at 5 µM; P33261; 96,000 tested, under 10 active;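 active = activation factor of at least 2 at 5 µM in the primary screen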
Cav32 inh: blocks human Cav3.2 T-type calcium channel | B-score at 10 µM | hit rate 4% among 100,000 | O95180 | AID 449739 | Cav3.2-expressing cells, Fluo-4 calcium fluorescence FDSS; stronger effect = lower value;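 active = single-dose well whose peak fluorescence ratio is a statistical outlier from its plate by either plate-standardised score or position-corrected B-score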
CYP2C9 inhib: blocks human cytochrome P450 2C9 | P11712 | CYP2C9 Supersomes, luciferin-H conversion, luminescence | inhibition, % at 5 µM | hit rate 20% among 96,000;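 active = blocking of liver enzyme CYP2C9 beyond about 50% at 5 µM, limit read from the data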
Hits are given with their value; n = inactive; x = no result shown. Hits are enriched below; roughly 27% of the tested compounds scored in any of these assays.

SMILES | CYP2C9 activ | CYP2C19 inh | CYP2C19 activ | Cav32 inh | CYP2C9 inhib
CCOc1cc(S(=O)(=O)NCc2ccccc2)ccc1F | n | n | n | n | n
COc1ccc(CN(CC(=O)NCc2ccco2)C(=O)CCC(=O)Nc2nccs2)cc1 | x | x | x | n | x
Cc1cccc(-c2nc(CSCC(=O)N3CCN(Cc4ccc5c(c4)OCO5)CC3)c(C)o2)c1 | n | 69.5 | n | x | n
Cc1c(NC(=O)C(C)Sc2ccc3ccccc3n2)c(=O)n(-c2ccccc2)n1C (centres undefined) | n | n | n | n | n
CCCCn1c(CCn2nc(C)c(Br)c2C)n[nH]c1=S | n | 90 | n | n | n
O=C(CNC(=O)c1ccc(Br)o1)NCc1ccc2c(c1)OCO2 | n | n | n | n | n
CC(CC(=O)NCc1ccccc1)C1CCCO1 (centres undefined) | n | n | n | n | 60.5
CCN1c2ccccc2-c2nc3ccccc3n2C1c1ccncc1 (centres undefined) | n | 97.7 | n | n | 99.9
Cc1cc(=O)[nH]c(SC/C=C/c2ccccc2)n1 | n | n | n | n | n
CC(=O)c1ccc(N2CCN(C(=O)C3CCN(S(=O)(=O)Cc4ccccc4)CC3)CC2)cc1 | n | n | n | n | 67
CCOC(=O)c1c(C)sc(Sc2ccc(Cl)cc2[N+](=O)[O-])c1OC | n | 80.6 | n | n | n
Clc1ccc(-n2ncc3c(NCCN4CCOCC4)ncnc32)cc1 | n | n | n | n | n
Brc1ccc(-c2noc3c2-c2nc(-c4ccccc4)sc2CC3)cc1 | x | x | x | n | x
N#CC1(Cc2ccccc2)c2ccccc2C=CN1C(=O)c1ccccc1 (centres undefined) | n | 93 | n | n | 72
COc1ccc(/C=C2\SC(=S)N(NC(=O)c3csc4c3CCCC4)C2=O)cc1 | n | n | n | n | n
O=C(/C=C/c1ccccc1Cl)NCc1ccccc1 | 2.1 | n | n | n | n
O=C(NCC1CCCO1)c1ccc(CS(=O)(=O)c2c(Cl)cccc2Cl)o1 (centres undefined) | n | 54 | n | n | n
COc1ccc(CCNC(=O)C(C)Sc2ccccc2)cc1OC (centres undefined) | n | 56 | n | n | 64
CCOc1ccc(Cl)cc1S(=O)(=O)N1CCN(c2ccc(F)cc2)CC1 | 2.4 | 100 | n | -3.7 | n
CCCc1cc(Nc2cccc(OC)c2)n2ncnc2n1 | n | 55 | n | n | n
Cc1cc(C)n(C(CC(=O)N2CCc3ccccc3C2)C(=O)O)n1 (centres undefined) | n | n | n | n | n
C(=C/c1ccnc2nc(SC/C=C/c3ccccc3)nn12)/c1ccccc1 | n | n | n | n | 79
COc1ccc(NC(=O)C2CCN(C(=O)c3ccc(OC)cc3)CC2)cc1 | n | n | n | n | n
COC(=O)c1ccc(CSc2nnc(CNC(=O)COc3ccc(Cl)cc3)o2)o1 | n | n | n | n | 68
CC(=O)c1cccc(NC(=O)NC(C)c2ccncc2)c1 (centres undefined) | n | 85 | n | n | 94
SMILES | CYP2C9 activ | CYP2C19 inh | CYP2C19 activ | Cav32 inh | CYP2C9 inhib
O=C(NC1CCCc2ccccc21)C1CCN(S(=O)(=O)c2cccc3nonc23)CC1 (centres undefined) | n | n | n | n | n
CNS(=O)(=O)c1cccc(C(=O)Nc2cccc(Cl)c2)c1 | n | 69.7 | n | n | 62.3
CCn1c(SCC(=O)Nc2cc(C)on2)nnc1-c1cccs1 | n | 83 | n | n | n
O=C(c1ccco1)N1CCN(C(c2cccs2)c2nnnn2C2CCCCC2)CC1 (centres undefined) | n | n | n | n | 68
CN(C)CCNS(=O)(=O)c1ccc(Cl)cc1 | x | x | x | n | x
Cc1ccc(O)c(NC(=O)c2cc3nc4c(c(C(F)(F)F)n3n2)CCc2ccccc2-4)c1 | n | n | n | n | n
COc1ccc(-c2nc(CS(=O)CC(=O)NCCCN3CCCC3)c(C)o2)cc1OC (centres undefined) | n | n | n | n | n
CC(C)(C)OC(=O)N1CC(O)CC1C(=O)OCC(=O)c1ccc(Cl)cc1 (centres undefined) | n | 55 | n | n | n
CC1=Nc2ccccc2/C1=C\c1nc(-c2ccc(F)cc2)oc1O | n | n | n | n | n
CCSc1nnc([C@H](C)NC(=O)OC(C)(C)C)o1 | n | n | n | n | n
O=C(c1oc(=O)c2ccccc2c1-c1ccccc1)N1CCC(O)CC1 | n | n | n | n | n
Cc1cc(C)cc(N(CC(=O)NCCSc2ccccn2)S(=O)(=O)c2ccccc2)c1 | n | n | n | n | 64
NS(=O)(=O)c1ccc(CCNc2nc(CN3CCOCC3)nc3sc4c(c23)CCC4)cc1 | n | n | n | n | n
CCOC(=O)N1CCN(C(=O)c2csc3c2CCCCC3)CC1 | n | 55.1 | n | n | 76.5
O=C1CN(c2ccc(Cl)cc2)C(=O)CN1NC(=S)Nc1ccc(Cl)cc1 | n | n | n | n | n
Cn1ncc(Cl)c1C(=O)Nc1cccnc1 | n | n | n | n | n
COCCNC(=O)c1cc(-c2ccccc2OC)on1 | 2.6 | n | n | n | n
Cc1ccc(N2C(=O)CSC23C(=O)Nc2ccccc23)cc1 (centres undefined) | n | 79 | n | n | n
CCOC(=O)COc1ccccc1C1Nc2ccccc2C(=O)N1c1cccc(Cl)c1 (centres undefined) | n | 64 | n | n | n
CC1CCC2(CC1)NC(=O)c1ccccc1O2 (centres undefined) | n | 93 | n | n | n
CC(C)C[C@H](NC(=O)c1[nH]cnc1C(=O)N[C@@H](C)C(=O)OC(C)(C)C)C(=O)OCc1ccccc1 | x | x | x | n | x
COC(=O)c1cc(=O)n(Cc2cccs2)c(=Nc2ccc(F)cc2)s1 | x | x | x | n | x
O=C(CC1NC(=O)NC1=O)Nc1cccc2ccccc12 (centres undefined) | n | n | n | n | n
Nc1ccc(C(=O)OCc2nc3c(ccc4ccccc43)[nH]2)cc1 | x | x | x | n | x
CCOC(=O)CCNC(=O)Nc1ccc2nc(C)n(Cc3ccc(Cl)cc3)c(=O)c2c1 | n | n | n | n | 70.8
SMILES | CYP2C9 activ | CYP2C19 inh | CYP2C19 activ | Cav32 inh | CYP2C9 inhib
O=C(CSc1nc2ccccc2o1)Nc1nc2ccc(Br)cc2s1 | n | 94 | n | n | 81
O=c1sc2ccccc2n1COc1ccccc1 | n | 89.0 | n | x | 58.6
c1ccc(Oc2cccc(NC3=NCCC3)c2)cc1 | n | n | n | n | n
CCn1nc(C(=O)Nc2ccccc2C)c(Cl)c1Cl | n | n | n | n | 55
Cc1ccc(Cn2c(Cc3ccccc3)nc3ccccc32)cc1 | n | n | n | -5.03 | n
CCC(C(=O)NC(C)CCc1ccco1)n1nc(C)n2c(cc3occc32)c1=O (centres undefined) | x | x | x | n | x
Cc1ccc(Cl)cc1NC(=O)CCC(=O)Nc1cc(Cl)ccc1C | n | n | n | x | n
Cn1c(Oc2ccccc2NCc2cccc(Br)c2)cc(=O)n(C)c1=O | n | n | n | -8.1 | n
